# PubChem BioAssay (NCATS)
# Active and inactive are the calls of the source. Calls come from the whole dose curve; as a rule, active = well fitted activation curve with a large enough effect; inconclusive = small, poorly fitted or top-dose-only effect; inactive = flat fitted curve, though single readings scatter.
# Test: Cellular Toxicity (caspase-3) SHSY5Y (AID 657)
# Conditions: SH-SY5Y caspase-3 activation, DMSO zero, 10 µM staurosporine = 100%; series mostly up to 91.7 µM
# From the text: NIH Chemical Genomics Center [NCGC]
# NIH Molecular Libraries Screening Centers Network [MLSCN]
# National Institutes of Environmental Health Sciences [NIEHS]
# National Toxicology Program [NTP]
# We have developed a 1536-well cell-based assay for quantitative high throughput screening (qHTS) against a number of cell lines to determine in vitro caspase 3/7 activity of small molecules. This particular assay uses the SH-SY5Y cell line which is derived from human neuroblastoma.
# NCGC Assay Protocol Summary:
# The Caspase-Glo 3/7 assay (Promega) is a homogeneous method to measure caspase-3 and caspase-7 activities in cultured cells. The quantitation of caspase 3/7 activity is based on the cleavage of a peptide-aminoluciferin substrate. After caspase cleaves the substrate the free aminoluciferin is liberated and serves as the substrate of luciferase, which generates the light. The luminescent signal is proportional to the amount of caspase 3/7 activity present.
# Using the Caspase-Glo 3/7 assay, the amount of caspase 3/7 activity was measured in the SH-SY5Y cell line with complete culture medium following compound treatment for 16 hours. The assay was performed in opaque white 1536-well plates. In the screen, staurosporine and doxorubicin were used as positive controls. Library compounds were measured for their ability to cause the activation of caspase 3/7 in the cell line, as reflected by an increase in luminescence signal, in a concentration-dependent manner. Data were normalized to the controls for basal activity (DMSO only) and 100% stimulation (10 uM staurosporine). AC50 values were determined from concentration-response data modeled with the standard Hill equation.
# qHTS protocol for caspase 3/7 assay in SH-SY5Y cells
# [Step] [Parameter] [Value] [Description]
# 1. Reagent; 5 uL; 1500 SH-SY5Y cells/well
# 2. Time; 5 hr; 37 °C incubation
# 4. Controls; 23 nL; doxorubicin 7 pM to 100 uM & staurosporine 1.4 pM to 20 uM
# 5. Time; 16 hr; 37 °C incubation
# 6. Reagent; 5 uL; Caspase-Glo 3/7 reagent
# 7. Time; 1 hr; Room Temperature
# 8. Detection; Luminescence; Viewlux plate reader
# Keywords: caspase 3/7, apoptosis, SH-SY5Y cell line, luminescence, NTPHTS, NTPHTS_NCGC, NIEHS, EPA, DSSTox, MLSMR, MLSCN, NIH Roadmap, qHTS, NCGC
row,SMILES,outcome
1,Cc1ccccc1,inactive
2,IC(I)I,inactive
3,CCCCCCCC(=O)O,inactive
4,CCOC(C)=O,inactive
5,CCCCC/C=C\C/C=C\CCCCCCCC(=O)O,inactive
6,CC(O)CO (stereo not given),inactive
7,CC1=C2[C@@H]([C@H](C)CC[C@H]2/C=C(\C)C(=O)O)[C@H](O)C1,inactive
8,O=C(O)CCC(=O)C(=O)O,inactive
9,CCCCCCCC/C=C\CCCCCCCC(=O)O,inactive
10,O=S(=O)(O)O,inactive
11,O=CCCCC=O,inactive
12,CC(C)=O,inactive
13,Nc1ccn([C@H]2CS[C@@H](CO)O2)c(=O)n1,inactive
14,CCOc1ccc2c(c1)C(C)=CC(C)(C)N2,inactive
15,CC1=C(/C=C/C(C)=C/C=C/C(C)=C/CO)C(C)(C)CCC1,inactive
